Common to all, as to assay: qHTS profiling for inhibitors of Plasmodium falciparum proliferation (AID 504749); further: nearly all actives have a fitted effect of over 60% in size
Holding throughout (conditions): P. falciparum in erythrocytes, SYBR Green DNA, 72 h; series mostly up to 28.7 µM

The subject of one test is DIV14. Summed up: (§1)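 Infected RBCs, 0.3% parasitemia/2.5% Hct final; cpd 72 h, 37 C, 5% CO2; lysis buffer with saponin/triton/SYBR Green I, o/n RT dark; FI 485/535; norm. to artemisinin (0.29 uM) and DMSO.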
In another test the test system is DIV17. Summed up: as §1
The subject of the next test is DIV30. Summed up:
as §1

For the next test, the system named is Dd2. Summed up: as §1
Another test has as its system ECU. Put shortly: as §1
The test system of a further test is FAB9. Summed up:
as §1

The next test concerns GB4. Summed up: as §1
In another test the test system is HB3. Put shortly: as §1
The test system of a further test is ICS. Put shortly: as §1
Another test deals with JCK. Put shortly: as §1
For another test, the system named is N140. Summed up:
as §1

The subject of the next test is P93_24. Put shortly: as §1
The test system of the next test is P94_40. Summed up: as §1
The next test has as its system PAD. Summed up: as §1
Another test has as its system PC15. Put shortly: as §1
In another test the test system is PC26. Summed up:
as §1

A further test has as its system PC49. Summed up: as §1
For a further test, the system named is SC27B. Put shortly:
as §1

The next test relates to TAB109. Summed up:
as §1

For the next test, the system named is TAB113. Summed up: as §1

Inconclusive results are not listed. The source made the active and inactive calls. The call rests on the fitted dose curve; in most records, active means well fitted inhibition curve with a large enough effect; inconclusive means small, poorly fitted or top-dose-only effect; inactive means flat fitted curve, though single readings scatter.
Potency means the concentration at half of the fitted maximal effect.

Consider `COc1cc(C(=O)N2CCOCC2)cc(OC)c1OC`, for which the Potency result with DIV14, in the test on DIV17, in the test with DIV30, with Dd2, in the test on ECU and with FAB9 was “inactive” each time. Besides, the Potency entry with GB4, in the test on HB3, in the test with ICS, with JCK, with N140 and with P93_24 was “inactive” each time. The Potency result in the test on P94_40, with PAD, with PC15, in the test on PC26, in the test with PC49 and with SC27B was “inactive” throughout. The Potency entry in the test on TAB109 and with TAB113 was “inactive” each time.

On to `Oc1cccc(O)c1`, for which the Potency entry in the test with DIV14, in the test with DIV17, in the test on DIV30, with Dd2, in the test with ECU and with FAB9 was “inactive” in each case. Besides, the Potency result in the test with GB4, in the test on HB3, in the test on ICS, in the test with JCK, with N140 and in the test with P93_24 was “inactive” throughout. The Potency entry in the test with P94_40, with PAD, in the test with PC15, with PC26, in the test on PC49 and in the test with SC27B was “inactive” in each case. The Potency result in the test on TAB109 and with TAB113 was “inactive” throughout.

For the compound `CC1(C)[C@@H]2CC[C@@]1(C)C(=O)C2`, the Potency result in the test with DIV14, in the test with DIV17, in the test with DIV30, in the test on Dd2, in the test on ECU and in the test on FAB9 was “inactive” throughout. In addition, the Potency result in the test on GB4, in the test with HB3, with ICS, in the test with JCK, with N140 and in the test on P93_24 was “inactive” in each case. The Potency result with P94_40, with PAD, with PC15, with PC26, in the test on PC49 and in the test with SC27B was “inactive” each time. Also, the Potency result with TAB109 and in the test with TAB113 was “inactive” throughout.

For `CCN(CC)CCSC(=O)C(c1ccccc1)c1ccccc1`, the Potency result with DIV14, in the test on DIV17, with DIV30, in the test on Dd2, with ECU and in the test with FAB9 was “inactive” throughout. For the same compound, the Potency entry in the test on GB4, in the test with HB3, with ICS, in the test with JCK, with N140 and in the test with P93_24 was “inactive” each time. Moreover, the Potency entry in the test with P94_40, with PAD, in the test with PC15, in the test with PC26, in the test with PC49 and in the test with SC27B was “inactive” throughout. Moreover, the Potency result with TAB109 and in the test on TAB113 was “inactive” throughout.

As to `CC(=O)Oc1ccc(C2(c3ccc(OC(C)=O)cc3)C(=O)Nc3ccccc32)cc1`, the Potency result with DIV14, in the test on DIV17, in the test with DIV30, in the test on Dd2, in the test with ECU and in the test with FAB9 was “inactive” each time. The Potency entry with GB4, in the test with HB3, with ICS, in the test with JCK, in the test with N140 and with P93_24 was “inactive” in each case. Besides, the Potency result with P94_40, in the test with PAD, in the test with PC15, with PC26, in the test on PC49 and in the test with SC27B was “inactive” each time. For the same compound, the Potency result in the test on TAB109 and in the test with TAB113 was “inactive” each time.

Regarding `CCOC(=O)c1ccc(O)cc1`, the Potency entry in the test with DIV14, with DIV17, with DIV30, in the test on Dd2, in the test on ECU and with FAB9 was “inactive” each time. In addition, the Potency entry in the test on GB4, with HB3, in the test on ICS, in the test with JCK, with N140 and with P93_24 was “inactive” in each case. Moreover, the Potency entry in the test on P94_40, in the test with PAD, in the test with PC15, with PC26, in the test with PC49 and in the test on SC27B was “inactive” throughout. Moreover, the Potency entry in the test on TAB109 and in the test with TAB113 was “inactive” in each case.

As to `C=Cc1c(C)c2cc3[nH]c(cc4nc(cc5nc(cc1[nH]2)C(C)=C5CCC(=O)O)C(CCC(=O)O)=C4C)c(C)c3C=C`, the Potency entry in the test with DIV14, in the test with DIV17, in the test with DIV30, in the test on Dd2, in the test on ECU and with FAB9 was “inactive” throughout. For the same compound, the Potency result in the test with GB4, with HB3, with ICS, in the test on JCK, with N140 and in the test with P93_24 was “inactive” each time. Further, the Potency entry in the test on P94_40, in the test with PAD, in the test with PC15, in the test with PC26, in the test on PC49 and in the test on SC27B was “inactive” throughout. Also, the Potency result with TAB109 and in the test on TAB113 was “inactive” throughout.

For the compound `Cc1cc(C(C#N)c2ccc(Cl)cc2)c(Cl)cc1NC(=O)c1cc(I)cc(I)c1O` (centres undefined), the Potency result in the test with DIV14, in the test on DIV17, in the test on DIV30, in the test with Dd2, in the test on ECU and with FAB9 was “inactive” in each case. The Potency result with GB4, with HB3, in the test on ICS, in the test with JCK, in the test on N140 and in the test on P93_24 was “inactive” throughout. The Potency entry in the test on P94_40, in the test with PAD, in the test with PC15, with PC26, with PC49 and in the test on SC27B was “inactive” each time. In addition, the Potency entry in the test on TAB109 and in the test with TAB113 was “inactive” in each case.

For `Cc1cc(O)cc2c1O[C@](C)(CCC[C@H](C)CCC[C@H](C)CCCC(C)C)CC2`, the Potency entry in the test with DIV14, with DIV17, in the test with DIV30, in the test with Dd2, in the test with ECU and with FAB9 was “inactive” each time. Besides, the Potency entry with GB4, in the test with HB3, in the test with JCK, with N140, with P93_24 and with P94_40 was “inactive” throughout. In addition, the Potency entry with PAD, in the test on PC15, in the test on PC26, with PC49, in the test with SC27B and with TAB109 was “inactive” throughout. The Potency result in the test with TAB113 is “inactive”. Also, in the test with ICS, the Potency is 8.91 µM (active).

Turning to `CC1(C)OC(=O)NC1=O`, the Potency entry with DIV14, with DIV17, with DIV30, with Dd2, with ECU and in the test on FAB9 was “inactive” throughout. In addition, the Potency entry with GB4, with HB3, in the test on ICS, in the test with JCK, with N140 and with P93_24 was “inactive” in each case. For the same compound, the Potency result with P94_40, with PAD, in the test on PC15, with PC26, with PC49 and in the test on SC27B was “inactive” each time. Moreover, the Potency entry in the test with TAB109 and with TAB113 was “inactive” in each case.

As to `CC1(C)CO[C@@H](CC(=O)O)CN1`, the Potency result with DIV14, in the test with DIV17, in the test with DIV30, in the test with Dd2, in the test with ECU and in the test with FAB9 was “inactive” in each case. The Potency result with GB4, in the test with HB3, in the test on ICS, with JCK, in the test with N140 and in the test with P93_24 was “inactive” throughout. Moreover, the Potency result with P94_40, in the test on PAD, in the test with PC15, with PC26, in the test with PC49 and with SC27B was “inactive” throughout. Besides, the Potency entry in the test with TAB109 and in the test with TAB113 was “inactive” each time.

As for `O=c1[nH]c(=O)c2[nH]c(=O)[nH]c2[nH]1`, the Potency result in the test with DIV14, with DIV17, with DIV30, in the test on Dd2, in the test with ECU and with FAB9 was “inactive” in each case. Moreover, the Potency entry in the test with GB4, in the test with HB3, in the test on ICS, in the test with JCK, in the test with N140 and in the test on P93_24 was “inactive” throughout. For the same compound, the Potency result with P94_40, in the test on PAD, in the test with PC15, with PC26, in the test with PC49 and with SC27B was “inactive” in each case. The Potency entry in the test on TAB109 is “inactive”.

Take `CCCOC(=O)c1ccccc1`: the Potency result with DIV14, with DIV17, in the test on DIV30, with Dd2, with ECU and with FAB9 was “inactive” in each case. For the same compound, the Potency entry in the test with GB4, in the test with HB3, in the test on ICS, in the test on JCK, with N140 and in the test with P93_24 was “inactive” in each case. For the same compound, the Potency result in the test with P94_40, with PAD, in the test on PC15, with PC26, with PC49 and in the test with SC27B was “inactive” each time. Also, the Potency entry in the test on TAB109 and with TAB113 was “inactive” throughout.

The values above are taken from PubChem BioAssay (NCATS).
